This note sets out measurements from PubChem BioAssay.

Experiment [1] can be described thus: stimulators of nuclear beta-catenin in C2C12, primary screen, imaging, WNT3A-conditioned medium, mouse C2C12, NPC library (AID 1117326; in the data active = nuclear beta-catenin stimulation mostly above about 4.2%, no sharp cut-off; inactive = mostly below about 10%). As to conditions: stronger effect = higher value.
The nature of experiment [2]: stimulators of insulin release from INS-1E, primary screen, cell-based, 5 mM glucose, NPC library (AID 1117329;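 active = compound raises insulin release from rat beta cells at 5 mM glucose, no numeric limit stated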). As to conditions: rat INS-1E insulin secretion, at 10 µM, stronger effect = higher value.
A short description of experiment [3]: growth inhibition of GSK3B-pretreated HCT116 cells – cell-based, CellTiter-Glo, 0.2 to 20 µM (AID 1117336;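 active = compounds lowering colon cancer cell viability after pretreatment blocking the GSK3B kinase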). As to conditions: HCT116 viability after GSK3B inhibitor, at 20 µM, stronger effect = higher value. For orientation: Cellular ATP, detected with luciferase, serves as a proxy for viable cell number.
Experiment [4] can be described thus: inhibition of endothelial tube formation, primary screen, imaging, VEGF stimulated, CD31 staining, tube area, NPC library (AID 1117340;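 active = compound that reduces growth-factor-driven endothelial tube area in a mixed cell culture, no cutoff stated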). Conditions: VEGF-stimulated ADSC/ECFC co-culture, at 10 µM, stronger effect = higher value.
Experiment [5] is described as follows: glucagon-like peptide 1 release enhancers, primary assay, NCI-H716 cell line, NPC library (AID 1117341;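 active = compound raises GLP1 secretion from the human gut endocrine cells, with no numeric limit stated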). As to conditions: NCI-H716 cells, at 10 µM, stronger effect = higher value.
Experiment [6] can be described thus: HCT116 colon cancer cell growth inhibition, primary screen, CellTiter-Glo luminescence, NPC library (AID 1117342;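 active = compounds that lower survival of HCT116 colon cancer cells in the luminescence readout, no numeric limit stated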). As to conditions: at 20 µM (top of the series).
The nature of experiment [7]: CellTiter-Glo luminescent readout of SW480 viability loss, NPC library primary (AID 1117343;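 active = compounds that lower viability of the colon cancer cells in the luminescence readout, with no numeric limit stated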). As to conditions: CellTiter-Glo luminescence; at 20 µM (top of the series) unless noted.
A short description of experiment [8]: decreased DLD-1 cellular survival, CellTiter-Glo luminescent readout, NPC compound collection, primary HTS (AID 1117346;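 active = compounds that lower survival of DLD-1 colon cancer cells in the luminescence readout, no cutoff given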). As to conditions: DLD-1 viability, CellTiter-Glo luminescence; at 20 µM (top of the series).
Experiment [9] can be described thus: growth inhibition of DIPG glioma cells, dose response, cell-based, JHH-DIPG-1, MIPE4.0, CellTiter-Glo, qHTS (AID 1347062; cut-off not given, nearly all actives have AC50 up to about 27 µM). Conditions: JHH-DIPG-1 viability, CellTiter-Glo ATP luminescence.
Experiment [10] in a line: growth inhibition of DIPG glioma cells, dose response, cell-based, SU-DIPG-IV, MIPE4.0, CellTiter-Glo, qHTS (AID 1347063; cut-off not given, nearly all actives have AC50 up to about 30 µM;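 also: compound exposure lasted 48 hours before the viability readout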). As to conditions: SU-DIPG-IV viability, CellTiter-Glo ATP luminescence.
The nature of experiment [11]: SU-DIPG-VI glioma cell viability, MIPE4.0 library, CellTiter-Glo luminescence, qHTS (AID 1347066; cut-off not given, nearly all actives have AC50 up to about 30 µM;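 also: cells exposed to compound for 48 hours before readout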). Conditions: CellTiter-Glo ATP luminescence.
Experiment [12] can be described thus: sensitizers of A549 cells to miR-34 induction, primary screen, imaging, A549 dox-inducible miR-34, nuclei and caspase counts (AID 1347080). Conditions: A549 miR-34 inducible, Hoechst nuclei count, 48 h.
Experiment [13] can be described thus: survival rescue of mitochondrial mutant cells in low glucose, primary screen, MELAS cybrids, Rieske KO mouse fibroblasts, CellTiter-Glo (AID 1508586;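 active = mean z-score across replicates of 1.96 or higher in either the MELAS or the Rieske mutant cell line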;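 also: z relative to plate mean and SD of compound and empty wells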).
The nature of experiment [14]: liver-stage malaria parasite growth inhibition, primary screen, cell-based, HepG2, luciferase luminescence, HepG2 viability (AID 624349; in the data active = parasite load remaining mostly below about 12%, no sharp cut-off; inactive = mostly above about 10%;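 also: 100% = mean of DMSO negative control wells on the same plate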). As to conditions: P. berghei liver stage in HepG2, luciferase luminescence, concentration not given here; parasite load remaining: stronger effect = lower value; viability: measured here: HepG2 viability without parasites.
The nature of experiment [15]: viability rescue of complex I mutant cybrids, primary screen, cell-based, galactose medium, ATP luminescence (AID 1645843;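 active = z-score of at least 1.8 in each of two replicates, scored against plate mean and spread of sample wells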;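 also: positive z means more ATP and so rescue of galactose-driven cybrid death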). Conditions: complex I mutant cybrid cells, 72 h, stronger effect = higher value.
The mark [16] stands for this setting: stronger effect = lower value, cell number ratio, induced over uninduced.
The mark [17] stands for this setting: measured here: relative caspase fold change +Dox/-Dox.
The mark [18] stands for this setting: measured here: total cells with miR-34 induction, stronger effect = lower value.
[19] abbreviates: measured here: total cells without miR-34 induction.
The mark [20] stands for this setting: MELAS cybrid survival, CellTiter-Glo 48 h, stronger effect = higher value.
[21] abbreviates: Rieske KO mouse fibroblast survival, CellTiter-Glo 72 h.

Values joined by “and” are separate entries in the source; they are usually repeats but may differ in a detail not shown here. Equal values may be shown once. Inconclusive results are not listed. Active and inactive are the calls of the source.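 The calls were made as follows, unless noted: active = compounds whose cell count with miR-34 switched on is under 0.7 times the count with it off; inactive = the rest.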

Consider `NC(=O)Cc1cccc(C(=O)c2ccccc2)c1N`, for which the nuclear beta-catenin stimulation in [1] (at 10 µM) was 3% (inactive); in experiment [1] (stimulation, at 2 µM) it was 2.6%. Moreover, the insulin secretion stimulation in experiment [2] was -0.1% (inactive). Moreover, the viability decrease in experiment [3] was 4.9% (inactive). Moreover, in experiment [4], the tube area decrease is 12.4% (inactive). Besides, the GLP1 secretion stimulation in experiment [5] was -1.1% (inactive). Besides, the inhibition of viability in [6] was -6.03% (inactive). For the same compound, the viability decrease (inhibition) in experiment [7] was -28.7% (inactive); in [8] it was 6.9% (inactive). Moreover, the result in experiment [9], in [10] and in experiment [11] was inactive. For the same compound, the fold change in experiment [12] (setting [16]) is 0.902 (inactive); in [12] (setting [17]) it was 0.903. Also, the cell count was determined as 7400 in experiment [12] (setting [18]) and 8200 in experiment [12] (setting [19]). The values for the z-score in experiment [13] (setting [20]) and in experiment [13] (setting [21]) were -0.418 (inactive) and -0.195, respectively.
In general, AC50 refers to the concentration at which the activity in the assay is half-maximal. On to `O[C@@H](CNC[C@H](O)[C@H]1CCc2cc(F)ccc2O1)[C@@H]1CCc2cc(F)ccc2O1`, for which the nuclear beta-catenin stimulation in experiment [1] (at 10 µM) is 8.6% (inactive); in experiment [1] (stimulation, at 2 µM) it was -2.1%. Also, the insulin secretion stimulation in [2] was 2.75% (inactive). The viability decrease in [3] is 108% (active). For the same compound, the tube area decrease in experiment [4] was 60.9% (active). Also, the GLP1 secretion stimulation in experiment [5] is 5.8% (inactive). For the same compound, in experiment [6], the inhibition of viability was 112% (active). Moreover, the viability decrease (inhibition) was 130% (active) in [7] and 101% (active) in [8]. The half-maximal activity concentration (AC50) in experiment [10] is 20.9 µM (active).
One may read the viability as a read-out of living cells in per cent, often relative to untreated cells. Regarding `Cc1c(C)c2c(c(C)c1O)CCC(C)(COc1ccc(CC3SC(=O)NC3=O)cc1)O2` (configuration not stated), the parasite load remaining in experiment [14] is 65.9% (inactive) and 36.4% (inactive). The viability in [14] was 207% and 95%. For the same compound, the nuclear beta-catenin stimulation in [1] (at 10 µM) is 1.2% (inactive); in experiment [1] (stimulation, at 2 µM) it was 10.4%. The insulin secretion stimulation in experiment [2] is 1.4% (inactive). In addition, in [3], the viability decrease is 88.4% (active). Besides, the tube area decrease in [4] was 99.4% (active). Besides, in experiment [5], the GLP1 secretion stimulation is 11.9% (inactive). Further, the inhibition of viability in experiment [6] was 55.4% (active). In addition, the viability decrease (inhibition) in [7] is 110% (active); in experiment [8] it was 101% (active). Further, the outcome in experiment [9] and in experiment [11] was inactive. Moreover, the fold change in experiment [12] (setting [16]) is 1.09 (inactive) and 0.933 (inactive) and 0.824 (inactive); in [12] (setting [17]), 0.891 and 4.13 and 1.35. Besides, the cell count in experiment [12] (setting [18]) was 6090 and 11900 and 7450; in experiment [12] (setting [19]), 5600 and 12700 and 9040. Also, the z-score in [13] (setting [20]) was -0.456 (inactive) and 0.16 (inactive); in experiment [13] (setting [21]), 0.0968 and -0.894; in experiment [15] it was 0.175 (inactive).
For `Clc1cccc(C(c2ccc3nc[nH]c3c2)n2ccnc2)c1` (configuration not stated), the nuclear beta-catenin stimulation is 0.3% (inactive) in experiment [1] (at 10 µM) and -0.6% in [1] (stimulation, at 2 µM). Moreover, in experiment [2], the insulin secretion stimulation was 1.6% (inactive). Also, in experiment [3], the viability decrease is 11.8% (inactive). Moreover, in [4], the tube area decrease is 19.4% (inactive). The GLP1 secretion stimulation in [5] was 0.1% (inactive). The inhibition of viability in experiment [6] is 43.2% (inactive). The viability decrease (inhibition) is 44.6% (inactive) in experiment [7] and 33.5% (inactive) in [8].
Regarding `COC(=O)N[C@H](C(=O)N[C@@H](Cc1ccccc1)[C@@H](O)CN(Cc1ccc(-c2ccccn2)cc1)NC(=O)[C@@H](NC(=O)OC)C(C)(C)C)C(C)(C)C`, in experiment [14], the parasite load remaining is 62.2% (inactive). In addition, in experiment [14], the viability worked out at 276%. Besides, the nuclear beta-catenin stimulation is 2.9% (inactive) in [1] (at 10 µM) and 0.8% in experiment [1] (stimulation, at 2 µM). Moreover, the insulin secretion stimulation in experiment [2] was 2.15% (inactive). Moreover, the viability decrease in [3] was -7% (inactive). For the same compound, the tube area decrease in [4] is 82.7% (active). The GLP1 secretion stimulation in [5] was -0.7% (inactive). Further, the inhibition of viability in experiment [6] is 5.8% (inactive). Also, the viability decrease (inhibition) in experiment [7] was -2% (inactive); in [8], -6.7% (inactive). The compound was classed as inactive in experiment [9] and in experiment [11]. Moreover, the fold change in experiment [12] (setting [16]) was 0.809 (inactive); in experiment [12] (setting [17]), 0.911. Also, the cell count came out at 8470 in experiment [12] (setting [18]) and 10500 in experiment [12] (setting [19]). Moreover, the z-score in [13] (setting [20]) was -0.0891 (inactive); in experiment [13] (setting [21]) it was -1.39; in [15] it was 0.325 (inactive).
